Only a selection was taken, and hits are over-represented in it overall.
12-LOX inh = ALOX12 (human) lipoxygenase inhibition; purified 12hLO, xylenol orange hydroperoxide absorbance; Potency, µM (titrated, usually from 108 µM), for the others: at the top dose activity change, negative = inhibition, actives largely listed as inhibitors; actives 1.1% (n = 580,000); note: potency is the fitted concentration of half-maximal effect
Target sequence (P18054 whole entry, looked up): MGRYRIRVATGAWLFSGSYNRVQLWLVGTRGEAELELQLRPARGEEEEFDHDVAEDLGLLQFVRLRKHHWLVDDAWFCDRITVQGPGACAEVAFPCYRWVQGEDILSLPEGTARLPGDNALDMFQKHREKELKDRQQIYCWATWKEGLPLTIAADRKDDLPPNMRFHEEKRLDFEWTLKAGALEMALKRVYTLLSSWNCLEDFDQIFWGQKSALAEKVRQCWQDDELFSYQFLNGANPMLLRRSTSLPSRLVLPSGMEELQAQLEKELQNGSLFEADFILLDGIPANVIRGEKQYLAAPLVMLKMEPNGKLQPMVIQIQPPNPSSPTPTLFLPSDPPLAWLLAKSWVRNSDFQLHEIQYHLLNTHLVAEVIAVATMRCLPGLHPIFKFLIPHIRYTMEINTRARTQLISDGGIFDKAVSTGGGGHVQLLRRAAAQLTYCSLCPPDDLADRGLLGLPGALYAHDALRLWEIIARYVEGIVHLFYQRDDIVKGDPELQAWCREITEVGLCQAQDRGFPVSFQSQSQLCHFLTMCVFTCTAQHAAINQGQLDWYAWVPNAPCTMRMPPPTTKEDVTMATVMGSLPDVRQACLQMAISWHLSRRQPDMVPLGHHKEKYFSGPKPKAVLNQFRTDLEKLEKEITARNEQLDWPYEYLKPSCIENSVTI
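Purified human 12hLO (150 nM final) in 25 mM Hepes, 0.01% Triton X-100, pH 7.0 was preincubated 15 min at room temperature with compound. Then 40 uM arachidonic acid was added, 30 min. Hydroperoxide was read by Fe-XO absorbance ratio 573/405 nm.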
TDP1 cell noCPT = qHTS for Inhibitors of human tyrosyl-DNA phosphodiesterase 1 (TDP1): qHTS in cells in absence of CPT | Potency, µM (titrated, usually from 46.2 µM), for the others: top-dose activity change, negative = growth inhibition, hits mostly inhibitors | DT40 Tdp1-/- hTDP1 cells, no CPT, ATP luminescence, 48 h | actives 15% (n = 420,000); note: potency is the fitted concentration of half-maximal effect; nearly all actives have a fitted effect of over 55% in size
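No-CPT arm: Tdp1-/-;hTDP1 DT40 cells (400/well) plus compounds, incubated ≥48 hr at 37 °C. Readout CellTiter-Glo luminescence.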
HT1080NT lethal = kills 2HG-producing HT-1080-NT fibrosarcoma cells | actives 1.6% (n = 360,000) | Potency, µM (top dose mostly 46.1 µM), without a hit: at the highest dose activity, negative = less viability, hits mostly cytotoxic | HT-1080-NT fibrosarcoma viability, CellTiter-Glo ATP luminescence, 48 h | AID 686970;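 note: NT is the 2HG producing partner of a matched IDH1 knockdown line; potency is the fitted concentration of half-maximal effect; 0% = DMSO-treated cells and -100% = media-only wells without cells; nearly all actives have a fitted effect of over 55% in size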
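Luminescent CellTiter-Glo readout after 48 hours of compound exposure at 37 degrees C defined viability of HT-1080-NT cells. Activity was normalized to DMSO wells and cell-free media wells; concentration-response curves were fitted and assigned curve classes.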
TDP1 cell CPT = growth inhibition of DT40 Tdp1-/-;hTDP1 cells with camptothecin (screen for TDP1 inhibitors) | chicken DT40 Tdp1-/-;hTDP1 cells + 20 nM CPT, ATP luminescence, 48 h | Potency, µM (titrated, usually from 46.2 µM), inactives show at the highest dose activity change, negative = growth inhibition, hits mostly inhibitors | actives 12% (n = 420,000) | AID 686979; note: potency is the fitted concentration of half-maximal effect; nearly all actives have a fitted effect of over 55% in size
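Chicken DT40 Tdp1-/- cells stably complemented with human TDP1 were seeded at 400 cells/well in medium containing 20 nM camptothecin, exposed to pin-transferred compounds, and grown at 37 °C for at least 48 hr. Viability was read as ATP luminescence.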
IL-1B inflam inh = inflammasome signaling inhibition, IL-1 beta readout; THP-1 LPS/ATP IL-1B secretion, AlphaLISA, 16 h; active compounds read low; activity change, % at 57.5 µM; actives 4.7% (n = 360,000); AID 743279; in the data active = activity change below about -50%; inconclusive = mostly about -30% to -49%
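Secreted IL-1B measured by AlphaLISA bead assay after 16 h compound exposure of THP-1 cells; compounds (final up to 57.5 uM) added 1 h before LPS (250 ng/mL) and ATP (1.25 mM) stimulation; lower signal means less secretion.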
HT1080 IDH1KD tx = kills HT-1080 cells with IDH1 knockdown; Potency, µM (titrated, usually from 46.1 µM), for the others: at the highest dose activity, negative = toxicity, usual class: cytotoxic; actives 2% (n = 360,000); AID 686971; HT-1080 IDH1 knockdown viability, ATP luminescence, 48 h;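 note: potency is the fitted concentration of half-maximal effect; 0% = DMSO wells and -100% = cell-free medium wells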
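Knockdown cells (IDH1KD HT-1080) received compounds 2 h after plating at 750 cells/well and were kept 48 h at 37 °C in 5% FBS RPMI. A CellTiter-Glo luminescence read gave % activity for curve fitting.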
* hit, by the source's call; u = inconclusive; x = no result given; [ ] = remark or other dose. Unless noted, calls come from the whole dose curve; as a rule, active = well fitted curve in the direction sought with a large enough effect; inconclusive = small, poorly fitted or top-dose-only effect, or another doubt; inactive = no such curve, though single readings can be large; an effect the other way counts as inactive or inconclusive. Unless noted, % is set by controls: 0 for no effect and ±100 for the full control effect.

SMILES | 12-LOX inh | TDP1 cell noCPT | HT1080NT lethal | TDP1 cell CPT | IL-1B inflam inh | HT1080 IDH1KD tx
O=C(Cc1csc(Nc2nc(=S)[nH]c3ccccc23)n1)N1CCN(c2cccc(C(F)(F)F)c2)CC1 | -2% | 16µM* | -10% | u | 41 | -1%
CC(=O)N/N=C/c1cc([N+](=O)[O-])ccc1OCCOc1ccccc1 | -5% | 16µM* | -10% | u | 12 | -3%
O=C(CCCOc1ccccc1)N1CCN(S(=O)(=O)c2ccc(Cl)cc2)CC1 | -30% | -28% | -3% | u | 3 | 3%
CC(=O)Nc1ccc(CN2CCC3(CN[S+](=O)([O-])c4cnccc4O3)C2)cc1 (stereo not given) | 8%[6.33 µM] | x | x | x | x | x
NC(=O)c1cc([N+](=O)[O-])ccc1NCc1cccnc1 | 5% | u | 4% | -26% | 28 | 28%
Cn1c(NC(=O)C[n+]2cc(-c3ccccc3)n3c2CCC3)cc(=O)n(C)c1=O | 5% | -9% | 12% | -11% | 31 | 10%
COCCNc1nc(N)c([N+](=O)[O-])c(NC2CCCCC2)n1 | -21% | 4% | 1% | u | 94 | -22%
c1coc(-c2nc3ncccc3[nH]2)c1 | 55%[176 µM] | x | x | x | x | x
COc1ccccc1Cn1cc(C(=O)c2ccc(C)cc2)c(=O)c2cc3c(cc21)OCCO3 | 2% | 21µM* | x | 15µM* | x | x
COc1ccc(OCCn2c(N)nc3ccccc32)cc1 | -11% | 23µM* | -21% | u | -21 | -20%
O=C(CCc1cn2ccccc2n1)N[C@H]1[C@@H]2CCO[C@@H]2[C@@H]1C1CCCC1 | 19% | x | x | x | x | x
CCOC(=O)Cn1nc(/C=C/c2ccc(OC)cc2)ccc1=O | 0% | -27% | 0% | -19% | -29 | -3%
COc1ccc(C2=NNC(=O)C2(C)Br)cc1 (stereo not given) | 45µM* | u | 15% | -19% | 0 | 5%
CCOC(=O)N1CCN(Cc2nc3c(c(=O)n(C)c(=O)n3C)n2Cc2cccc3ccccc23)CC1 | -18% | u | -10% | 23µM* | -4 | -2%
O=C(Cc1cccc2ccccc12)N/N=C1\CCCc2ccccc21 | -7% | 16µM* | -14% | u | 22 | -22%
COc1ccccc1NS(=O)(=O)c1cc(N/C(=N\S(=O)(=O)c2ccccc2)c2ccc(F)cc2)ccc1Cl | -2% | x | -2% | 18µM* | -8 | -19%
N#Cc1ccc(F)c(Cn2cnc3c(Cl)cc(Cl)cc3c2=O)c1 | 1% | x | x | x | x | x
Cc1ccc(C)c(N2CCN(c3ccncc3N)CC2)c1 | 77% | 13µM* | -10% | 18µM* | -3 | -5%
Cc1ccc(C)n1C1C(=O)N(Cc2ccc(C(C)C)cc2)c2ccc(OC(F)(F)F)cc21 (stereo not given) | 16µM* | x | x | x | x | x
CC(=O)Nc1ccccc1OC(C)C(=O)NC(C)c1ccc(F)cc1 (stereo not given) | -16% | u | 11% | 9% | 19 | 6%
Cc1nc(CCC(=O)N(C)CC2CCN(CCc3cccc(F)c3)CC2)n[nH]1 | 24% | x | x | x | x | x
COc1cccc(-c2c(-c3ccccc3OC)ncn2Cc2cccc(-c3ccccc3)c2)c1 | -17% | 12µM* | u | 8.2µM* | u | u
CC1CCCN(CCCNC(=O)c2cc3c(Cl)nc4ccccc4c3s2)C1 (stereo not given) | -9% | 7.3µM* | u | 10µM* | x | 23µM*
COc1ccc(-c2cn3c(n2)sc2cc(C(=O)NC4CCCCC4)ccc23)cc1 | u | -24% | x | u | x | x

Source: PubChem BioAssay (National Center for Advancing Translational Sciences (NCATS))
